# In all, about 2,900 compounds were measured (“NF-kB SEAP reporter activity, fold change vs agonist alone”: median about 0.99, highest 2% from about 2.6 on). The list comes from a sample in which the highest values are over-represented; it also holds similar structures and randomly drawn compounds.
# Experiments:
# RAW-Dual [1] = experiment: NF-kB SEAP reporter activity, fold change vs agonist alone; cytotoxicity flag (confluency mask): cytotoxic (confluency <70% of control); higher = enhanced NF-kB activity
# How it was run: (§1)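 After 50 nL of library stock was delivered by pin tool to RAW-Dual macrophages (50,000 cells/well, DMEM, 384-well plates), a PRR agonist was added 1 h later and the plates were kept at 37 °C, 5% CO2. Twenty hours later, IRF was read from supernatant by QuantiLuc luminescence and NF-κB by QuantiBlue absorbance at 620 nm. Reporter activity is stated as fold change over agonist-alone wells. Wells with IncuCyte confluency under 70% of agonist controls in both mask sets were counted as cytotoxic.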
# RAW-Dual [2] = experiment: NF-kB SEAP reporter activity, fold change vs agonist alone; higher = enhanced NF-kB activity
# How it was run: as §1
# RAW-Dual [3] = experiment: NF-kB SEAP reporter activity, fold change vs agonist alone; cytotoxicity flag (confluency mask): not cytotoxic; higher = enhanced NF-kB activity
# How it was run: as §1
# [4] = agonist: ODN 1826 (TLR9) 0.5 ug/mL
# [5] = agonist: Pam2CSK4 (TLR2/6) 0.1 ug/mL
# [6] = agonist: Pam3CSK4 (TLR2/1) 0.1 ug/mL
# [7] = library stock concentration (final ~1000-fold dilution): 10 mM, cytotoxicity flag (confluency mask): cytotoxic (confluency <70% of control), agonist: Imiquimod (TLR7) […]
# [8] = library stock concentration (final ~1000-fold dilution): 10 mM, cytotoxicity flag (confluency mask): cytotoxic (confluency <70% of control), agonist: MPLA (TLR4) […]
# [9] = library stock concentration (final ~1000-fold dilution): 10 mM, cytotoxicity flag (confluency mask): not cytotoxic, agonist: Imiquimod (TLR7) […]
# [10] = library stock concentration (final ~1000-fold dilution): 10 mM, cytotoxicity flag (confluency mask): not cytotoxic, agonist: MPLA (TLR4) […]
# [11] = library stock concentration (final ~1000-fold dilution): 2 mM, cytotoxicity flag (confluency mask): not cytotoxic, agonist: Imiquimod (TLR7) […]
# [12] = library stock concentration (final ~1000-fold dilution): 2 mM, cytotoxicity flag (confluency mask): not cytotoxic, agonist: MPLA (TLR4) […]
smiles,measurement,setting,value
CCC(=C(c1ccccc1)c1ccc(OCCN(C)C)cc1)c1ccccc1 (library stock concentration (final ~1000-fold dilution): 10 mM),NF-kB SEAP reporter activity,RAW-Dual [1]; agonist: LPS (TLR4) 0.1 ug/mL,0.687
same,NF-kB SEAP reporter activity,RAW-Dual [1]; [4],0.447
same,NF-kB SEAP reporter activity,RAW-Dual [1]; [5],0.398
same,NF-kB SEAP reporter activity,RAW-Dual [1]; [6],0.525
CCC(=C(c1ccccc1)c1ccc(OCCN(C)C)cc1)c1ccccc1,NF-kB SEAP reporter activity,RAW-Dual [2]; [7],1.53
same,NF-kB SEAP reporter activity,RAW-Dual [2]; [8],1.52
Cc1ccccc1C(OCCN(C)C)c1ccccc1.Cl (stereo not drawn),NF-kB SEAP reporter activity,RAW-Dual [2]; [9],1.38
same,NF-kB SEAP reporter activity,RAW-Dual [2]; [10],1.13
Cc1ccccc1C(OCCN(C)C)c1ccccc1.Cl (stereo not drawn) (library stock concentration (final ~1000-fold dilution): 10 mM),NF-kB SEAP reporter activity,RAW-Dual [3]; agonist: LPS (TLR4) 0.1 ug/mL,1.29
same,NF-kB SEAP reporter activity,RAW-Dual [3]; [4],0.935
same,NF-kB SEAP reporter activity,RAW-Dual [3]; [5],0.934
same,NF-kB SEAP reporter activity,RAW-Dual [3]; [6],0.932
COc1cc(OC)cc(-c2cc3cnc(N)nc3nc2NC(=O)NC(C)(C)C)c1,NF-kB SEAP reporter activity,RAW-Dual [2]; [9],0.989
same,NF-kB SEAP reporter activity,RAW-Dual [2]; [10],1.1
COc1cc(OC)cc(-c2cc3cnc(N)nc3nc2NC(=O)NC(C)(C)C)c1 (library stock concentration (final ~1000-fold dilution): 10 mM),NF-kB SEAP reporter activity,RAW-Dual [3]; agonist: LPS (TLR4) 0.1 ug/mL,5.36
same,NF-kB SEAP reporter activity,RAW-Dual [3]; [4],1.02
same,NF-kB SEAP reporter activity,RAW-Dual [3]; [5],0.578
same,NF-kB SEAP reporter activity,RAW-Dual [3]; [6],0.747
CNc1ncc2cc(-c3cc(NC(=O)NCCC(C)(C)C)c(F)cc3C)c(C)nc2n1 (library stock concentration (final ~1000-fold dilution): 2 mM),NF-kB SEAP reporter activity,RAW-Dual [3]; agonist: LPS (TLR4) 0.1 ug/mL,1.42
same,NF-kB SEAP reporter activity,RAW-Dual [3]; [4],0.533
same,NF-kB SEAP reporter activity,RAW-Dual [3]; [5],0.218
same,NF-kB SEAP reporter activity,RAW-Dual [3]; [6],0.28
CCN(CC)CCCCNc1ncc2cc(-c3cc(OC)cc(OC)c3)c(NC(=O)NC(C)(C)C)nc2n1,NF-kB SEAP reporter activity,RAW-Dual [2]; [7],2.8
same,NF-kB SEAP reporter activity,RAW-Dual [2]; [8],2.71
CNc1ncc2cc(-c3cc(NC(=O)NCCC(C)(C)C)c(F)cc3C)c(C)nc2n1,NF-kB SEAP reporter activity,RAW-Dual [2]; [11],0.497
same,NF-kB SEAP reporter activity,RAW-Dual [2]; [12],0.918
CCN(CC)CCCCNc1ncc2cc(-c3cc(OC)cc(OC)c3)c(NC(=O)NC(C)(C)C)nc2n1 (library stock concentration (final ~1000-fold dilution): 10 mM),NF-kB SEAP reporter activity,RAW-Dual [1]; agonist: LPS (TLR4) 0.1 ug/mL,0.324
same,NF-kB SEAP reporter activity,RAW-Dual [1]; [4],0.891
same,NF-kB SEAP reporter activity,RAW-Dual [1]; [5],1.72
same,NF-kB SEAP reporter activity,RAW-Dual [1]; [6],1.56
O=C(c1cccc(Br)c1)N1CCC(N2CCCC2)CC1 (library stock concentration (final ~1000-fold dilution): 10 mM),NF-kB SEAP reporter activity,RAW-Dual [3]; agonist: LPS (TLR4) 0.1 ug/mL,1.39
same,NF-kB SEAP reporter activity,RAW-Dual [3]; [4],0.951
same,NF-kB SEAP reporter activity,RAW-Dual [3]; [5],1.16
same,NF-kB SEAP reporter activity,RAW-Dual [3]; [6],0.966
O=C(c1cccc(Br)c1)N1CCC(N2CCCC2)CC1,NF-kB SEAP reporter activity,RAW-Dual [2]; [10],1.09
O=C(NC1(c2ccccc2)CC1)c1c(CN2CCC(N3CCCCC3)CC2)c(-c2cccc(C(F)(F)F)c2)nc2cc(Br)ccc12,NF-kB SEAP reporter activity,RAW-Dual [2]; [7],0.916
same,NF-kB SEAP reporter activity,RAW-Dual [2]; [8],1.03
O=C(NC1(c2ccccc2)CC1)c1c(CN2CCC(N3CCCCC3)CC2)c(-c2cccc(C(F)(F)F)c2)nc2cc(Br)ccc12 (library stock concentration (final ~1000-fold dilution): 10 mM),NF-kB SEAP reporter activity,RAW-Dual [1]; agonist: LPS (TLR4) 0.1 ug/mL,2.58
same,NF-kB SEAP reporter activity,RAW-Dual [1]; [4],0.897
same,NF-kB SEAP reporter activity,RAW-Dual [1]; [5],0.896
same,NF-kB SEAP reporter activity,RAW-Dual [1]; [6],1.27
CN1C(=O)C(NC(=O)c2n[nH]c(Cc3ccccc3)n2)COc2ccccc21 (stereo not drawn),NF-kB SEAP reporter activity,RAW-Dual [2]; [9],1.3
same,NF-kB SEAP reporter activity,RAW-Dual [2]; [10],0.971
CN1C(=O)C(NC(=O)c2n[nH]c(Cc3ccccc3)n2)COc2ccccc21 (stereo not drawn) (library stock concentration (final ~1000-fold dilution): 10 mM),NF-kB SEAP reporter activity,RAW-Dual [3]; agonist: LPS (TLR4) 0.1 ug/mL,1.01
same,NF-kB SEAP reporter activity,RAW-Dual [3]; [4],1.59
same,NF-kB SEAP reporter activity,RAW-Dual [3]; [5],1.01
same,NF-kB SEAP reporter activity,RAW-Dual [3]; [6],1.15
CN(C/C=C/C#CC(C)(C)C)Cc1cccc2ccccc12.Cl (library stock concentration (final ~1000-fold dilution): 10 mM),NF-kB SEAP reporter activity,RAW-Dual [3]; agonist: LPS (TLR4) 0.1 ug/mL,3.51
same,NF-kB SEAP reporter activity,RAW-Dual [3]; [4],0.849
same,NF-kB SEAP reporter activity,RAW-Dual [3]; [5],0.948
same,NF-kB SEAP reporter activity,RAW-Dual [3]; [6],1.3
CN(C/C=C/C#CC(C)(C)C)Cc1cccc2ccccc12.Cl,NF-kB SEAP reporter activity,RAW-Dual [2]; [9],1.56
same,NF-kB SEAP reporter activity,RAW-Dual [2]; [10],2.08
CN(C/C=C/C#CC(C)(C)C)Cc1cccc2ccccc12,NF-kB SEAP reporter activity,RAW-Dual [2]; [9],1.6
same,NF-kB SEAP reporter activity,RAW-Dual [2]; [10],2.02
CN(C/C=C/C#CC(C)(C)C)Cc1cccc2ccccc12 (library stock concentration (final ~1000-fold dilution): 10 mM),NF-kB SEAP reporter activity,RAW-Dual [3]; agonist: LPS (TLR4) 0.1 ug/mL,4.26
same,NF-kB SEAP reporter activity,RAW-Dual [3]; [4],0.849
same,NF-kB SEAP reporter activity,RAW-Dual [3]; [5],0.95
same,NF-kB SEAP reporter activity,RAW-Dual [3]; [6],1.44
COc1cc2c(cc1OC)CN(C(=O)/C=C/c1c(-c3ccccc3)n(C)c3ncccc13)CC2.Cl (library stock concentration (final ~1000-fold dilution): 10 mM),NF-kB SEAP reporter activity,RAW-Dual [3]; agonist: LPS (TLR4) 0.1 ug/mL,1.15
same,NF-kB SEAP reporter activity,RAW-Dual [3]; [4],1.14
same,NF-kB SEAP reporter activity,RAW-Dual [3]; [5],1.15
same,NF-kB SEAP reporter activity,RAW-Dual [3]; [6],1.18
COc1cc2c(cc1OC)CN(C(=O)/C=C/c1c(-c3ccccc3)n(C)c3ncccc13)CC2.Cl,NF-kB SEAP reporter activity,RAW-Dual [2]; [9],1
same,NF-kB SEAP reporter activity,RAW-Dual [2]; [10],1.02
CNC1CN(c2ccc3c(=O)c(C(=O)O)cn(-c4nccs4)c3n2)CC1OC.Cl (stereo not drawn) (library stock concentration (final ~1000-fold dilution): 2 mM),NF-kB SEAP reporter activity,RAW-Dual [3]; agonist: LPS (TLR4) 0.1 ug/mL,1.11
same,NF-kB SEAP reporter activity,RAW-Dual [3]; [4],1.56
same,NF-kB SEAP reporter activity,RAW-Dual [3]; [5],1.32
same,NF-kB SEAP reporter activity,RAW-Dual [3]; [6],1.18
CNC1CN(c2ccc3c(=O)c(C(=O)O)cn(-c4nccs4)c3n2)CC1OC.Cl (stereo not drawn),NF-kB SEAP reporter activity,RAW-Dual [2]; [11],1.12
same,NF-kB SEAP reporter activity,RAW-Dual [2]; [12],0.968
Br.CN(C)CCCC1(c2ccc(F)cc2)OCc2cc(C#N)ccc21 (stereo not drawn),NF-kB SEAP reporter activity,RAW-Dual [2]; [10],1.01
Br.CN(C)CCCC1(c2ccc(F)cc2)OCc2cc(C#N)ccc21 (stereo not drawn) (library stock concentration (final ~1000-fold dilution): 10 mM),NF-kB SEAP reporter activity,RAW-Dual [3]; agonist: LPS (TLR4) 0.1 ug/mL,1.15
same,NF-kB SEAP reporter activity,RAW-Dual [3]; [4],0.889
same,NF-kB SEAP reporter activity,RAW-Dual [3]; [5],0.786
same,NF-kB SEAP reporter activity,RAW-Dual [3]; [6],0.857
CCOc1cc(C(CS(C)(=O)=O)N2C(=O)c3cccc(NC(C)=O)c3C2=O)ccc1OC (stereo not drawn),NF-kB SEAP reporter activity,RAW-Dual [2]; [9],1.12
same,NF-kB SEAP reporter activity,RAW-Dual [2]; [10],1.26

# From the supplement of paper PMC10037445
